Bioassay records as filed in PubChem.
Hits are enriched below; roughly 6.9% of the tested compounds scored in any of these assays.
NS3h inh CB: hepatitis C NS3 helicase inhibition, primary screen | inhibition, % at 100 µM | NS3h Cy5-dT15 DNA binding, fluorescence polarization | actives 1.6% (n = 16,000);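 active = inhibition above the average over every tested compound plus 3 SD, cut at about 40% in these data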
Cy5 interf NS3h: Cy5 fluorescence interference, HCV helicase counter-screen; Cy5-dT15 DNA with NS3h; actives lie on both sides; signal over control mean, under 1 quenches; fluorescence interference ratio at 100 µM; actives 6% (n = 16,000); AID 720488;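 active = compound fluorescence over control fluorescence at most 0.8, a quencher, or at least a set upper limit, an enhancer; inactive = ratio between 0.8 and the set upper limit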
HCV NS3h conf: confirmation of hepatitis C virus NS3 helicase inhibitors; shares compounds with NS3h inh CB; NS3h binding to Cy5-dT15 DNA, fluorescence polarization; inhibition, % at 100 µM; actives 20% (n = 240); AID 720485;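 active = percent inhibition of 50% or more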
SSB FP counter: disrupts E. coli SSB binding to DNA in counter-screen | shares compounds with NS3h inh CB | E. coli SSB binding Cy5-dT15, fluorescence polarization | inhibition, % at 100 µM | actives 40% (n = 240) | AID 720486;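 active = inhibition of at least 50%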;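 note: displacers lower Cy5 polarization so higher inhibition means more SSB displaced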
Target sequence (P0AGE0 whole entry, looked up): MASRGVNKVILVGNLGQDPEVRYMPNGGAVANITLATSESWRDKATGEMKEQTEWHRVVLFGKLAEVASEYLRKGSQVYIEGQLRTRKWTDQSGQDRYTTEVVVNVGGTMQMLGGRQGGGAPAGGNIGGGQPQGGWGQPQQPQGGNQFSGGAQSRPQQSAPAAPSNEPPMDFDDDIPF
Cy5 SSB interf: Cy5 fluorescence interference in NS3h counter-screen; shares compounds with NS3h inh CB; Cy5-dT15/E. coli SSB fluorescence interference; actives lie on both sides; fluorescence interference ratio at 100 µM; actives 8% (n = 240);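 active = fluorescence interference ratio at or above 1.2, signal boosting, or at or below 0.8, signal quenching; inactive = ratio between 0.8 and 1.2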;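 note: ratio of compound well signal to mean negative control signal so 1 means no effect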
Cy5 interf conf: confirmation counter-screen for HCV NS3 helicase inhibitors: fluorescence interference | shares compounds with NS3h inh CB | Cy5-dT15 DNA/NS3h fluorescence interference counterscreen | fluorescence interference ratio at 100 µM, hits read low | actives 44% (n = 240) | AID 720489;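 active = fluorescence interference ratio at or below 0.8 quencher or at or above a set limitenhancer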;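 note: ratio of compound fluorescence to mean of negative controls so 1 means no interference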
Numbers without * were called inactive; . = no result shown.

SMILES | NS3h inh CB | Cy5 interf NS3h | HCV NS3h conf | SSB FP counter | Cy5 SSB interf | Cy5 interf conf
C=CCN1C(=O)NC(=O)/C(=C\c2ccccc2OCc2ccc([N+](=O)[O-])cc2)C1=O | 58* | 0.49* | 27 | 26 | 0.97 | 0.66*
CCc1ccccc1N(CC(=O)Nc1cccc(OC)c1)S(C)(=O)=O | 16 | 1 | . | . | . | .
C=C(C)C(=O)Oc1ccc(N2C(=O)C=CC2=O)cc1 | 81* | 1 | 55* | 4 | 0.93 | 0.92
C=CCOc1ccc(CN2CCOCC2)cc1 | -5 | 1.1 | . | . | . | .
COc1cccc(/C=C2/SC(=S)N(CC(=O)O)C2=O)c1O | 6 | 0.98 | . | . | . | .
COc1cc(/C=C2/C(=O)NC(=O)N(c3cc(C)cc(C)c3)C2=O)cc(Br)c1OC | 12 | 1.1 | . | . | . | .
O=C(Nc1ccccc1C(=O)N1CCOCC1)c1ccc([N+](=O)[O-])cc1 | 0 | 0.96 | . | . | . | .
Cc1ccc(/C=N/NC(=O)c2ccc(O)cc2)cc1 | -4 | 0.97 | . | . | . | .
Cc1cc(C(=O)O)ccc1-n1c(C)ccc1C | 101* | 1.4* | 100* | 108* | 0.93 | 0.98
N/C(=N/OC(=O)c1cccc(Br)c1)c1cccnc1 | 4 | 1 | . | . | . | .
O=C1NC(=O)N(c2cccc(Br)c2)C(=O)/C1=C/c1ccc(O)c(Cl)c1 | 25 | 1 | . | . | . | .
O=C1NC(=S)N(c2ccc(Cl)cc2)C(=O)/C1=C\c1ccc(-c2cccc(C(=O)O)c2)o1 | 72* | 1 | 57* | 98* | 0.92 | 0.91
COc1ccc(NC(=O)CSc2ncccn2)cc1 | 0 | 1.1 | . | . | . | .
Cc1ccc(NC(=O)C2CC(=O)N(c3ccc(Br)cc3)C2)cc1Cl (stereo not given) | 20 | 1 | . | . | . | .
O=C1NC(=O)N(c2ccc(Cl)cc2)C(=O)/C1=C/c1ccc(I)o1 | 56* | 1.3* | 26 | 78* | 1.1 | 0.82
COc1ccc(N2C(=O)C=CC2=O)cc1 | 84* | 0.77* | 49 | 0 | 1 | 0.77*
CC(C)Oc1ccccc1NC(=O)c1cccs1 | 2 | 1 | . | . | . | .
CCOc1ccc(N2C(=O)C=CC2=O)c([N+](=O)[O-])c1 | 64* | 0.97 | 47 | 4 | 0.97 | 0.95
O=C1N=c2ccc(Br)cc2=C1c1sc(=S)n(C(Cc2ccccc2)C(=O)O)c1O (stereo not given) | 76* | 0.76* | 31 | 66* | 0.75* | 0.84
O=C(Nc1cccc(Oc2ccc(C(=O)O)c(C(=O)O)c2)c1)c1ccc(-c2ccccc2)cc1 | 52* | 1.1 | 16 | 19 | 0.9 | 0.74*
Cc1ccc(C(=O)O)cc1-n1c(C)ccc1C | 82* | 1.4* | 89* | 89* | 1 | 0.81
COc1ccc(N(CC(=O)Nc2ccc3ccccc3c2)S(=O)(=O)c2ccc(C)cc2)c(OC)c1 | 10 | 1.1 | . | . | . | .
Cc1ccccc1NC(=O)CSc1ccccc1 | 7 | 1 | . | . | . | .
Cc1ccc(CNC(=O)C(=O)NCc2ccncc2)cc1 | -4 | 1 | . | . | . | .
O=C(NC(Cc1ccccc1)C(=O)NCCc1c[nH]c2ccccc12)OCc1ccccc1 (stereo not given) | 12 | 0.97 | . | . | . | .
SMILES | NS3h inh CB | Cy5 interf NS3h | HCV NS3h conf | SSB FP counter | Cy5 SSB interf | Cy5 interf conf
CCCCOc1ccc(C=C2C(=O)N(C)C(=O)N(C)C2=O)cc1 | 14 | 0.93 | . | . | . | .
O=C(Nc1ccc(Cl)cc1)c1ccc2c(c1)OCCO2 | 27 | 1.1 | 62* | 76* | 1.1 | 0.96
COc1ccc(CC(=O)NCC2CCCO2)cc1OC (stereo not given) | 1 | 1.1 | . | . | . | .
C/C(=N\N=C1\NC(=O)C(C)S1)c1ccc(Cl)cc1 (stereo not given) | 24 | 1 | . | . | . | .
NC(=O)c1ccc(NC(=O)c2ccccc2[N+](=O)[O-])cc1 | -7 | 0.97 | . | . | . | .
COc1ccc2c(c1)C1C=CCC1C(C(=O)O)N2 (stereo not given) | 84* | 1.2 | 59* | 108* | 1.5* | 0.94
CCN(CC)c1ccc(/C=C2/C(=O)NC(=O)N(c3ccccc3)C2=O)cc1 | 86* | 3.2* | 30 | 26 | 1.6* | 1.8*
O=C1NC(=O)N(c2ccc(Cl)cc2)C(=O)/C1=C/c1cccs1 | 8 | 1 | . | . | . | .
CN(C1=NC(=O)/C(=C\C=C\c2ccccc2)S1)c1ccc(O)cc1 | 52* | 0.97 | 21 | 2 | 0.93 | 0.69*
COc1ccccc1N1CCN(/N=C\c2ccc(Br)s2)CC1 | 18 | 1 | . | . | . | .
Cc1c(C(=O)O)cccc1-n1c(C)ccc1C | 97* | 1.4* | 67* | 106* | 0.94 | 0.95
COC(=O)c1ccc(COc2ccc3c(c2)oc(=O)c2ccccc23)cc1 | -1 | 1.1 | . | . | . | .
CCOC(=O)/C(C#N)=C\c1cn(-c2ccccc2)nc1-c1cc2ccccc2oc1=O | 6 | 0.94 | . | . | . | .
CC(CNC(=O)c1cccs1)c1ccccc1 (stereo not given) | -2 | 0.99 | . | . | . | .
COc1cccc(NC(=O)/C(=C\c2cccc(Br)c2)NC(=O)c2ccccc2)c1 | 4 | 1.1 | . | . | . | .
Cc1[nH]c2ccccc2c1/C=N\Nc1ccc([N+](=O)[O-])cc1 | 31 | 0.97 | . | . | . | .
Cc1ccsc1/C=C1\SC(=S)N(C2CCS(=O)(=O)C2)C1=O (stereo not given) | 68* | 1.3* | 4 | 17 | 0.91 | 0.72*
O=C(/C=C/c1ccc(Cl)cc1)Nc1ccc(F)c([N+](=O)[O-])c1 | -2 | 0.91 | . | . | . | .
CN(C)c1ccc(N2C(=O)C=CC2=O)cc1 | 65* | 0.96 | 43 | 16 | 1 | 0.76*
O=C(Nc1cc(C(F)(F)F)ccc1Cl)C1CC(=O)N(c2ccc(F)cc2)C1 (stereo not given) | 11 | 1 | . | . | . | .
CC(=O)c1cccc(N2C(=O)C3C4C=CC(C4=C(C)C)C3C2=O)c1 (stereo not given) | -1 | 1.1 | . | . | . | .
Cc1ccc(C(=O)O/N=C(/N)c2ccc(Cl)cc2)cc1[N+](=O)[O-] | -2 | 0.96 | . | . | . | .
Cc1ccc(OCCOc2cccc(/C=C3/SC(=S)N(C)C3=O)c2)cc1C | 26 | 0.95 | . | . | . | .
O=C1C=CC(=O)N1c1cccc(Cl)c1 | 55* | 1 | 48 | 9 | 0.97 | 0.89
CC1=NNC(=O)/C1=C\c1cn(-c2ccccc2)nc1-c1ccc(Br)cc1 | 5 | 1 | . | . | . | .
O=C(Nc1ccc(C(=O)O)cc1)/C(=C/c1cccc([N+](=O)[O-])c1)NC(=O)c1ccccc1 | 1 | 0.97 | . | . | . | .
N/C(=N/OC(=O)c1ccc(I)cc1)c1ccc([N+](=O)[O-])cc1 | 3 | 0.95 | . | . | . | .
O=C1NC(=O)N(c2ccccc2)C(=O)/C1=C\c1ccc(-c2ccc([N+](=O)[O-])cc2Cl)o1 | -3 | 0.82 | . | . | . | .
O=C1NN(c2ccc(F)c(Cl)c2)C(=O)/C1=C\c1ccc(-c2cccc(C(=O)O)c2)o1 | 43* | 0.8* | 13 | 27 | 0.92 | 0.96
